High-throughput results: PubChem BioAssay, National Center for Advancing Translational Sciences (NCATS)
The list is not random: actives were taken first. Their share in the collection is about 2.9%.
Nrf2 inh: blocks Nrf2 signaling; A549 ARE-Fluc reporter, luciferase luminescence, 18-24 h; Potency, µM (doses to about 46 µM), inactives show top-dose activity change, negative = inhibition, hits mostly inhibitors; 2.1% of 360,000 active; note: % is set by controls: 0 for no effect and ±100 for the full control effect; nearly all actives have a fitted effect of over 60% in size
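A549 ARE_Fluc cells, 5000/well, 5% FBS OPTI-MEM; compounds in dose-response, 18-24 h at 37 °C/5% CO2; CellTiter-Fluor viability read (Ex 405/Em 525), then BugLite luciferase luminescence = Nrf2 activity.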
ATXN viability: cell viability loss in ATXN counter-screen. S2 cells (HEK-293 line with an ATXN2-luciferase reporter) viability, CellTiter-Fluor protease fluorescence, 24 h. Potency, µM (titrated, usually from 56.7 µM), actives largely listed as cytotoxic. 0.49% of 400,000 active. AID 651635; note: nearly all actives have a fitted effect of over 40% in size
ATXN2 expr inh: ATXN2 expression inhibition; HEK-293 ATXN2-luciferase reporter, luminescence, 24 h; Potency, µM (series often up to 57 µM), inactives show top-dose activity change, negative = inhibition, most hits filed as inhibitors; 0.72% of 360,000 active; AID 1745845; note: % is set by controls: 0 for no effect and ±100 for the full control effect; nearly all actives have a fitted effect of over 55% in size
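qHTS (up to 57 uM final) was run with 24 h compound exposure of reporter cells at 37 °C. Each well was multiplexed: SteadyGlo luminescence measured ATXN2-luciferase expression after a fluorogenic Gly-Phe-AFC viability readout (25 uM final).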
A549 tox: kills or reduces viability of A549 cells in Nrf2 counter-screen | A549 ARE-Fluc cells, CellTiter-Fluor viability, 18-24 h | Potency, µM (titrated, usually from 46 µM), for inactives: at the highest dose activity change, negative = cytotoxicity, most hits filed as inhibitors | 0.16% of 390,000 active | AID 504648; note: % is set by controls: 0 for no effect and ±100 for the full control effect
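Cytotoxicity counterscreen: CellTiter-Fluor fluorescence was measured in A549 ARE_Fluc cells after 18-24 h of compound exposure in a concentration series. The subsequent BugLite luminescent read reports ARE-luciferase activity.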
Nrf2 ARE act: activators of Nrf2 (ARE) signaling; AID 624171; AREc32 ARE-luciferase reporter (MCF7-derived line), luminescence, 24 h; 0.31% of 410,000 active; Potency, µM (titrated, usually from 46.1 µM), without a hit: at the top dose activation, usual class: activators; note: % of control where 0% means no effect; nearly all actives have a fitted effect of over 65% in size
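AREc32 cells carrying an ARE-driven firefly luciferase reporter were seeded at 1000 cells/well in OPTI-MEM with 5% FBS, then exposed to compound for 24 hr at 37 deg C. Luminescence was read with Steady-Glo after 30 min at RT.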
* = called active by the depositor; i = inactive; ? = inconclusive; . = not tested or not shown; [ ] = remark or other dose. Calls come from the whole dose curve; as a rule, active = well fitted curve in the direction sought with a large enough effect; inconclusive = small, poorly fitted or top-dose-only effect, or another doubt; inactive = no such curve, though single readings can be large; an effect the other way counts as inactive or inconclusive. Potency is the fitted concentration of half-maximal effect.

SMILES	Nrf2 inh	ATXN viability	ATXN2 expr inh	A549 tox	Nrf2 ARE act
CCN(CC)C(=O)c1ccc(NC(=O)c2cccc(C(F)(F)F)c2)cc1	-19%	i	-11%	0%	1%
COc1ccc(OC)c(N2Cc3ccccc3C2=N)c1	19%	i	-22%	-2%	0%
O=C1NC(=O)N(Cc2ccccc2)C(=O)/C1=C\C=C\c1ccco1	26µM*	i	.	?	?
O=C1NC(=O)N(Cc2ccco2)C(=O)/C1=C/C=C/c1ccco1	-6%	?	?	0%	?
Cc1cc(OCC(=O)N[C@H](C(=O)O)c2ccccc2)c2c3c(c(=O)oc2c1)CCC3	7%	i	0%	9%	0%
O=c1c2ccccc2nc(CNCc2ccco2)n1-c1ccc(F)cc1	2%	i	6%	-11%	-1%
CC12CC1(C)C(=O)N(c1cc(Cl)cc(Cl)c1)C2=O (configuration not stated)	-26%	i	-3%	8%	0%
Cc1ccc(C)c(CN2C(=O)c3ccccc3S(=O)(=O)c3ccc(C(=O)N4CCCCCC4)cc32)c1	21µM*	.	.	-28%	5%
CCn1nc(-c2ccccc2)nc2c(=O)n(C)c(=O)nc1-2	2.9µM*	.	28µM*	4.1µM*	-2%
Cc1ccc(N2C(=O)NC(=O)/C(=C\C=C\c3ccco3)C2=O)cc1	3%	7.9µM*	10µM*	0%	?
O=c1[nH]c2cc(Cl)ccc2n1C1CCNCC1	.	i	1%	.	.
CC(C)(C)NC(=O)CN1CCCN(C(=O)COc2ccc(Cl)c3ccccc23)CC1	-9%	?	-4%	-10%	1%
CC(C)(O)/C=C/C(=O)C(C)(O)C1C(O)CC2(C)C3CC=C4C(C=C(O)C(=O)C4(C)C)C3(C)C(=O)CC12C (configuration not stated)	1.5µM*	2.4µM*	?	2.3µM*	-2%
CCOc1ccc(Nc2c(S(=O)(=O)c3ccc(C)cc3)cnc3ccc(F)cc23)cc1	?	i	8%	-11%	2%
CC(=O)OC(C)(C)/C=C/C(=O)[C@](C)(O)C1[C@H](O)C[C@@]2(C)C3CC=C4C(C[C@H](O)C(=O)C4(C)C)[C@]3(C)C(=O)C[C@]12C (some centres not stated)	?	?	?	0.65µM*	-3%
CC1=CC2OC3CC4OC(=O)C=CC=CC(=O)OCCC(C)C(O)C(=O)OCC2(CC1)C4(C)C31CO1 (configuration not stated)	0.0046µM*	0.084µM*	?	.	-2%
O=C(CN1CCN(S(=O)(=O)c2cc(Br)ccc2Br)CC1)NCc1ccccc1Cl	?	i	-3%	-15%	3%
CC(C)Cn1c(O)c(N=NC(=O)c2cccc(S(=O)(=O)N3CCCCC3)c2)c2ccccc21	21µM*	i	-14%	?	2%
Cc1cc(NC(=O)CCl)no1	16µM*	?	5%[11.3 µM]	?	?
CC(=O)[C@@H]1CC[C@H]2[C@H]3CC[C@H]4C[C@@H](O)CC[C@]4(C)[C@@H]3C(=O)C[C@@]12C	.	i	.	.	.
CCn1cc2nc(SCc3cccc(C(F)(F)F)c3)n(Cc3ccc(OC)cc3)c(=O)c2n1	23µM*	i	-26%	-20%	4%
CCOc1ccc(Nc2c(S(=O)(=O)c3ccc(C)cc3)cnc3ccccc23)cc1	23µM*	?	?	-14%	1%
CCOC(=O)C1C(=O)N(C)C2(C)CC1c1ccccc1O2 (configuration not stated)	11%	i	60%	2%	0%
O=C(NCCO)c1nsnc1NCCCl	6%	i	-7%	8%	0%
O=C1C=CC[C@@H]2[C@H]3CCCN4CCC[C@@H](CN12)[C@@H]34	.	.	1.5µM*	.	.
SMILES	Nrf2 inh	ATXN viability	ATXN2 expr inh	A549 tox	Nrf2 ARE act
CC(=O)N1CCCc2cc(S(=O)(=O)N3CCCC(C(=O)N4CCN(c5ccccc5F)CC4)C3)ccc21 (configuration not stated)	.	?	?	-14%	-1%
Cc1ccc(N2C(=O)NC(=O)/C(=C\C=C\c3ccco3)C2=O)cc1C	-4%	14µM*	7.9µM*	-14%	?
BrCC(Br)(Br)Br	-6%	i	2%	1%	0%
COC(=O)C1CN(C#N)N(c2ccc(Cl)cc2)C12c1ccccc1-c1ccccc12 (configuration not stated)	18µM*	4µM*	4µM*	?	-3%
CC(=O)N1CCc2cc(S(=O)(=O)N3CCN(c4ccc(C)cc4)C(C)C3)ccc21 (configuration not stated)	16µM*	i	-29%	-17%	-1%
C=Cc1cc(OC)c2c(c1)c(=O)oc1c2cc(OC)c2c(O)ccc(C3OC(C)C(O)C(C)(O)C3O)c21 (configuration not stated)	2.1µM*	i	1.7µM*	5.2µM*	-2%
CC(N)C(=O)NC1C2C(=C(O)CC(O)C2O)C(=O)OC1(C)C(Cl)Cl (configuration not stated)	1.6µM*	?	1.5µM*	2.1µM*	-2%
N#CC1c2ccccc2C=CN1C(=O)c1ccc(N(CCCl)CCCl)cc1 (configuration not stated)	.	i	.	.	0%
CCN(CCCl)c1cc(CN(C)C)cc(NC(=O)c2ccc(C(=O)Nc3cc(CN(C)C)cc(N(CC)CCCl)c3)cc2)c1	2.9µM*	.	0.71µM*	13µM*	-3%
C=CCn1c(O)c(/C=N/N2CCCCC2c2cccnc2)c(=O)[nH]c1=S (configuration not stated)	6%	i	-7%	1%	-1%
Cc1nc2c(=O)n(C)c(=O)nc-2n(C)n1	2.3µM*	7.1µM*	3.5µM*	1.6µM*	-3%
CC(=O)OC1CCC2(C)C(CCC3C4CC(N5CC5)C(C(C)=O)C4(C)CC(=O)C32)C1 (configuration not stated)	8%	?	?	15µM*	16%
CN1CCN(Cc2cn3cccnc3n2)CC1	-7%	i	-4%	12%	0%
CCn1cc2nc(SCc3c(F)cccc3Cl)n(CCc3ccccc3)c(=O)c2n1	?	i	-34%	-24%	-1%
CC(O)C1C=CC=CC(=O)OC2CC3OC4C5OC5(C)C(O)CC4(COC(=O)C(O)C(C)CCO1)C2(C)C31CO1 (configuration not stated)	0.26µM*	?	?	.	-2%
CC(C)(C)c1ccc(CSc2cnn(C(C)(C)C)c(=O)c2Cl)cc1	0.15µM*	i	.	-10%	0%
Cn1nc(-c2ccccc2)nc2c(=O)n(C)c(=O)nc1-2	2.6µM*	.	.	3.7µM*	.
COc1cccc(-n2cnc3sc(-c4ccccc4)cc3c2=O)c1	?	i	25%	2%	0%
O=C1NC(=O)N(c2ccccc2)C(=O)/C1=C/C=C/c1ccco1	?	18µM*	.	?	?
